Measurements published in PubChem BioAssay (NCATS).
Records with an inconclusive call do not appear. Unmarked numbers belong to inactive results. The call rests on the fitted dose curve; in most records, active means well fitted cell-killing curve with a large enough effect; inconclusive means small, poorly fitted or top-dose-only effect; inactive means flat fitted curve, though single readings scatter.

Test: Cell Viability - LYMP2-020 (AID 986);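 further: plate controls were DMSO only for no effect and tetraoctylammonium bromide at 92 µM for full effect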
Settings: series mostly up to 92.2 µM; activity change, negative = viability loss: at the top concentration
Summary of the method: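 Human lymphoblastoid cells, 2500/well, were pre-incubated 5 hr at 37 C, then exposed to compounds for 24 hr at 37 C in complete medium. Intracellular ATP was read by CellTiter-Glo luminescence, and AC50 was derived by Hill fitting of concentration-response data.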
Further: nearly all actives have a fitted effect of over 55% in size.

Row | Structure (SMILES) | activity change, negative = viability loss [%]
1 | CC(C)N(C)C | -0.601
2 | CC#N | -9.11
3 | O=Cc1c(Cl)cccc1Cl | -17.2
4 | Nc1nc2ccccc2[nH]1 | -9.95
5 | C=C(C)OC(C)=O | -3.94
6 | CCOCCOCC | -6.22
7 | CNc1ccc([N+](=O)[O-])cc1 | -3.18
8 | O=P(O)(OCc1ccccc1)OCc1ccccc1 | 3.51
9 | C=C(C)C1CC=C(C)C(OC(C)=O)C1 (stereo not drawn) | 0.763
10 | Oc1c(Cl)ccc(Cl)c1Cl | 9.65
11 | C=C(C)C(=O)OCCCCCC | 7
12 | Cc1ccc2ccccc2c1[N+](=O)[O-] | 10.5
13 | Cc1cscn1 | -0.167
14 | CCOC(=O)OCC | -1.11
15 | C=CCCCCCC | -10.3
16 | C=C(C)C(=O)OCC(C)C | -15
17 | O=Cc1ccc(C(=O)O)cc1 | -8.62
18 | COc1ccc(N=[N+]([O-])c2ccc(OC)cc2)cc1 | -17.3
19 | CC(C)=CCl | -0.176
20 | Cc1ccc(CO)cc1 | -6.89

Row | Structure (SMILES) | activity change, negative = viability loss [%]
21 | COc1cccc2sc(N)nc12 | -1.41
22 | CCCCCCCCC/C=C/CC1CC(=O)OC1=O (stereo not drawn) | -11.9
23 | NC(=O)NC(N)=O | -1.3
24 | CN(C)CCCNCCCN | -5.88
25 | Cc1ccc2ncccc2c1 | -3.41
26 | Cc1cccc(C)c1 | -12.3
27 | O=C(O)c1cc(Cl)cc(Cl)c1 | -6.37
28 | CC(CCl)OC(C)CCl (stereo not drawn) | -2.46
29 | CCCCC(CC)COC(=O)CCCCC(=O)OCC(CC)CCCC (stereo not drawn) | -13.2
30 | CCCCN(CCO)CCCC | -2.51
31 | Nc1cc(Cl)c(N)c(Cl)c1 | 1.1
32 | CC(C)(c1cc(Br)c(OCC(Br)CBr)c(Br)c1)c1cc(Br)c(OCC(Br)CBr)c(Br)c1 (stereo not drawn) | -10.4
33 | C=Cc1ccccc1C=C | -1.84
34 | C/C=C1\CC2C=CC1C2 (stereo not drawn) | -8.83
35 | CNC(=O)c1ccccc1 | -8.17
36 | C/C=C(/C)C#N | -7.64
37 | O=c1[nH][nH]c(=O)c2cc([N+](=O)[O-])ccc12 | -12.2
38 | CC(C)CO | 2.98
39 | Cc1ccc(C#N)cc1 | -14.6

Test: Cell Viability - LYMP2-022 (AID 987);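 further: 0% = DMSO alone and full effect = tetraoctylammonium bromide at 92 µM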
Settings: LYMP2-022 lymphoblastoid cell viability; series mostly up to 92.2 µM; viability change, negative = cytotoxic: at the top concentration
Summary of the method: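 Human lymphoblastoid cells, 2500/well, preincubated 5 hr at 37 C, then exposed to compounds over a concentration range for 24 hr at 37 C in complete medium. Viability read as intracellular ATP by CellTiter-Glo luminescence after 30 min at room temperature; AC50 from Hill fits.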

Row | Structure (SMILES) | viability change, negative = cytotoxic [%]
40 | CC(C)N(C)C | -2.05
41 | CC#N | -3.24
42 | O=Cc1c(Cl)cccc1Cl | -9.39
43 | Nc1nc2ccccc2[nH]1 | -14.3
44 | C=C(C)OC(C)=O | -6.38
45 | CCOCCOCC | -4.93
46 | CNc1ccc([N+](=O)[O-])cc1 | -3.88
47 | O=P(O)(OCc1ccccc1)OCc1ccccc1 | -6.87
48 | C=C(C)C1CC=C(C)C(OC(C)=O)C1 (stereo not drawn) | -1.74
49 | Oc1c(Cl)ccc(Cl)c1Cl | -18.3
50 | C=C(C)C(=O)OCCCCCC | 2.25
51 | Cc1ccc2ccccc2c1[N+](=O)[O-] | -8.44
52 | Cc1cscn1 | 1.01
53 | CCOC(=O)OCC | 0.24
54 | C=CCCCCCC | -7.27
55 | C=C(C)C(=O)OCC(C)C | -14.9
56 | O=Cc1ccc(C(=O)O)cc1 | -10.7
57 | COc1ccc(N=[N+]([O-])c2ccc(OC)cc2)cc1 | -8.72
58 | CC(C)=CCl | -1.61
59 | Cc1ccc(CO)cc1 | -20

Row | Structure (SMILES) | viability change, negative = cytotoxic [%]
60 | COc1cccc2sc(N)nc12 | -8.2
61 | CCCCCCCCC/C=C/CC1CC(=O)OC1=O (stereo not drawn) | -10.8
62 | NC(=O)NC(N)=O | -15.4
63 | CN(C)CCCNCCCN | -29.7
64 | Cc1ccc2ncccc2c1 | -2.68
65 | Cc1cccc(C)c1 | -7.79
66 | O=C(O)c1cc(Cl)cc(Cl)c1 | -7.99
67 | CC(CCl)OC(C)CCl (stereo not drawn) | -4.28
68 | CCCCC(CC)COC(=O)CCCCC(=O)OCC(CC)CCCC (stereo not drawn) | -11.8
69 | CCCCN(CCO)CCCC | -14.1
70 | Nc1cc(Cl)c(N)c(Cl)c1 | -18.2
71 | CC(C)(c1cc(Br)c(OCC(Br)CBr)c(Br)c1)c1cc(Br)c(OCC(Br)CBr)c(Br)c1 (stereo not drawn) | -13
72 | C=Cc1ccccc1C=C | -8.11
73 | C/C=C1\CC2C=CC1C2 (stereo not drawn) | -10.9
74 | CNC(=O)c1ccccc1 | 1.6
75 | C/C=C(/C)C#N | -3.98
76 | O=c1[nH][nH]c(=O)c2cc([N+](=O)[O-])ccc12 | 4.28
77 | CC(C)CO | -6.27
78 | Cc1ccc(C#N)cc1 | -11.5
